# Compounds without any hit were thinned out: in the full panel of roughly 83,000, 20% have a hit.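 Compound tested at a single concentration for 48 hours in 96-well plates; a percent growth value below 10 was scored as active.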 Unmarked numbers belong to inactive results. The source made the active and inactive calls.
# Tests used:
# Test in all cases: NCI-60 one-dose screen, 48 h (100 = growth as untreated, 0 = no growth, -100 = all killed)
# Settings in all cases: 10 µM
# HCT-15 colon = test system: HCT-15 colon
# HT29 colon = test system: HT29 colon
# SNB-75 CNS = test system: SNB-75 CNS
# SNB-19 CNS = test system: SNB-19 CNS
# U251 CNS = test system: U251 CNS
# PC-3 prostate = test system: PC-3 prostate
# SK-MEL-5 melanoma = test system: SK-MEL-5 melanoma
# UACC-62 melanoma = test system: UACC-62 melanoma
# LOX IMVI melanoma = test system: LOX IMVI melanoma
# SK-MEL-28 melanoma = test system: SK-MEL-28 melanoma
Compound,growth (HCT-15 colon),growth (HT29 colon),growth (SNB-75 CNS),growth (SNB-19 CNS),growth (U251 CNS),growth (PC-3 prostate),growth (SK-MEL-5 melanoma),growth (UACC-62 melanoma),growth (LOX IMVI melanoma),growth (SK-MEL-28 melanoma)
Cc1noc2c(Cc3ccc([N+](=O)[O-])cc3)nn(CC(=O)N/N=C/c3ccc(Br)cc3)c(=O)c12,94.8%,86.1%,104%,69.6%,70.4%,78.1%,92%,80.1%,52.2%,96.4%
CO[C@@H]1CSS[C@H]1Cn1nc(-c2ccc(Oc3ccccc3)cc2)c2c(N)ncnc21,66.9%,51.1%,113%,71.8%,60%,51.7%,25.7%,-11.1% (active),53.7%,-0.701% (active)
O=C(c1ccc(Cl)cc1)C1[C@H](c2ccccc2Br)[C@@H](c2ccccc2)NC12C(=O)Nc1ccccc12 (stereo not given in full),12%,-16% (active),33.1%,31.6%,21.5%,17.3%,-15.9% (active),7.38% (active),-69.1% (active),44.8%
CN1C(=O)N(C)C2SC(N/N=C/c3ccccc3)=NC21 (stereo not given),30.1%,38.5%,60.7%,74.6%,60.4%,84.7%,68.4%,42.5%,63.4%,75.5%
CC(C)CCSc1nc(NC2CC2)c(C#N)c(-c2ccc(C(C)C)cc2)n1,106%,108%,111%,98.6%,106%,106%,102%,98.3%,100%,110%
COc1ccc(NC(=O)CSc2nnc(-c3ccc4nc(-c5ccc(Cl)cc5)[nH]c4c3)o2)cc1,29.9%,34.6%,112%,33.7%,-15.3% (active),51.9%,16.1%,7.61% (active),16.6%,10.1%
O=C(Nc1cc(Cl)cc(Cl)c1)Nc1cc(Cl)cc(Cl)c1,-23.1% (active),-20.9% (active),-14.1% (active),5.6% (active),-23.2% (active),0.387% (active),-100% (active),-66.1% (active),-91.1% (active),-12.1% (active)
O=C1c2ccccc2C(=O)c2c1c(C(=O)c1ccc(Cl)cc1)n1c2ccc2c3ccccc3ccc21,103%,109%,86.7%,96.1%,110%,94.8%,99.9%,96.9%,90.2%,108%
O=C(N/C(=C1/OCCN1Cc1ccccc1)[P+](c1ccccc1)(c1ccccc1)c1ccccc1)c1ccccc1,77.8%,14.6%,26.9%,10.4%,14.3%,22.5%,-100% (active),-36.4% (active),6.07% (active),22.8%
O=C(CS(=O)(=O)c1oc(-c2ccc(Cl)cc2)nc1S(=O)(=O)c1ccc(Cl)cc1)N1CCOCC1,-53.6% (active),-48.9% (active),54.7%,86.2%,35.9%,63.3%,77.6%,56.7%,-90.8% (active),35%
CCOC(=O)C(Cc1ccccc1)N1C(=O)/C(=C/N2N=C(c3ccc(OC)cc3)CC2c2ccc3ccccc3c2)SC1=S (stereo not given),-67.4% (active),-2.97% (active),40.6%,14.9%,-26.8% (active),18.9%,-98.2% (active),-76.7% (active),-100% (active),9.31% (active)
CCN1CCN(Cc2ccc(C(=O)Nc3cccc(-c4cn(-c5ccc6oc(=O)ccc6c5)nn4)c3)cc2C(F)(F)F)CC1,-100% (active),-100% (active),-33.2% (active),-100% (active),-100% (active),-40.8% (active),-100% (active),-100% (active),-100% (active),-100% (active)
O=C(NCCCCCCCCCC[P+](c1ccccc1)(c1ccccc1)c1ccccc1)c1ccc(-n2nc(-c3ccccc3O)nc2-c2ccccc2O)cc1,-90.4% (active),-72.9% (active),-27.1% (active),-93.9% (active),-50% (active),-48.3% (active),-100% (active),-88.9% (active),-96.9% (active),-93.8% (active)
Cc1ccc(S(=O)(=O)c2nc(-c3ccccc3)oc2S(=O)(=O)CC(=O)N2CCCC2)cc1,-78.2% (active),-81.7% (active),14.7%,68.2%,-77.5% (active),4.7% (active),26.5%,-85.4% (active),-91.3% (active),-100% (active)
CC(=O)Oc1ccccc1C(=O)Oc1ccc(C(=O)/C=C/c2ccncc2)cc1,-4.84% (active),22%,102%,47.2%,14.7%,54.7%,71.2%,50.6%,-44.2% (active),68.8%
O=C(Nc1cccc(C(F)(F)F)c1)c1cncc(C#Cc2cnc3cccnn23)c1,37.7%,49.4%,122%,82.7%,67.6%,35.3%,25.6%,35.4%,22.1%,63.2%
CONC[C@]1(C)C=C2C(=O)[C@](C)(O)C3(CC3)C(C)=C2[C@H]1O,-24.4% (active),-12% (active),-80.9% (active),-10.7% (active),3.39% (active),3.46% (active),-37.4% (active),-90% (active),-67.3% (active),-73.2% (active)
CC1(C)CC[C@]2(C(=O)Nc3ccccc3)CC[C@]3(C)C(=CC[C@@H]4[C@@]5(C)CC[C@H](N)C(C)(C)[C@@H]5CC[C@]43C)[C@H]2C1,-71.4% (active),21.8%,95.6%,100%,-47.5% (active),75.8%,94.5%,115%,-98.7% (active),109%
CCOC(=O)CNC(=O)CN(Cc1ccccc1)C(=O)[C@@]1(C)CCC[C@]2(C)[C@H]3CC4C(C(C)C)=C[C@]3(CC[C@H]21)[C@@H]1C(=O)CCC(=O)[C@H]41,17.6%,41.1%,86.2%,81.1%,63.8%,35.3%,68.6%,38.9%,-75.1% (active),62.7%
O=C(CSc1nnc(-c2c[nH]c3ccccc23)n1-c1ccccc1)Nc1ccc(C(=O)/C=C/c2ccc(Br)cc2)cc1,68.1%,86.6%,86.6%,77%,81.6%,66%,90.5%,66.4%,81.6%,94%
COc1ccc(CCN2C(=O)/C(=C/c3csc(C#N)n3)SC2=S)cc1,-51.7% (active),-49.4% (active),53.2%,72.2%,21.4%,32.8%,36.6%,-26.6% (active),-78.5% (active),-10.9% (active)
COc1ccc(-c2c(N)c(=O)n(C)c3ccccc23)cc1,49.7%,59.9%,75.4%,62.1%,47.8%,46.9%,57.7%,38.1%,45.9%,86.5%
CCCCCCCCCCCCCCCCCCCC(=O)NCCc1c[nH]c2ccc(O)cc12,96.2%,121%,129%,104%,99%,73.4%,110%,99.7%,76.7%,106%
CC(=O)NCC1=C(C)C=C2C(=O)[C@](C)(O)C3(CC3)C(C)=C21,-20% (active),-20.4% (active),-74.5% (active),-49.8% (active),-13.2% (active),2.77% (active),-84.7% (active),-91% (active),-49.3% (active),-93.3% (active)
COc1cc(/C=C/C(=O)c2ccc(NC(=O)CSc3nnc(-c4c[nH]c5ccccc45)n3-c3ccccc3)cc2)cc(OC)c1OC,23.5%,51%,94.9%,68.9%,18.7%,65.6%,90.2%,59.1%,4.61% (active),104%
CN1CCN(c2ccc(C(=O)/C=C/c3ccc(C#N)cc3)cc2)CC1,33.6%,35.4%,94.2%,79.3%,49.9%,94.7%,83.9%,79.9%,16.7%,108%

# Source: PubChem BioAssay (NCI)
